Source: PubChem BioAssay (The Scripps Research Institute Molecular Screening Center)
Rows were chosen to be rich in hits. Some 2.5% of all compounds tested hit in one or more screens of this group.
ASK1 inh: inhibitors of human ASK1 kinase | 22,000 tested, 0.99% active | AlphaScreen MKK6 phosphorylation by ASK1, luminescence | inhibition, % at 7.44 µM | Q99683 | AID 1159602; in the data active = inhibition above about 35%
ULK1 inh: human ULK1 kinase inhibition, primary screen; inhibition, % at 5.96 µM; 30,000 tested, 1.9% active; AlphaScreen Atg13 phosphorylation by ULK1, luminescence; O75385; in the data active = inhibition above about 43%
Target sequence (O75385 whole entry, looked up): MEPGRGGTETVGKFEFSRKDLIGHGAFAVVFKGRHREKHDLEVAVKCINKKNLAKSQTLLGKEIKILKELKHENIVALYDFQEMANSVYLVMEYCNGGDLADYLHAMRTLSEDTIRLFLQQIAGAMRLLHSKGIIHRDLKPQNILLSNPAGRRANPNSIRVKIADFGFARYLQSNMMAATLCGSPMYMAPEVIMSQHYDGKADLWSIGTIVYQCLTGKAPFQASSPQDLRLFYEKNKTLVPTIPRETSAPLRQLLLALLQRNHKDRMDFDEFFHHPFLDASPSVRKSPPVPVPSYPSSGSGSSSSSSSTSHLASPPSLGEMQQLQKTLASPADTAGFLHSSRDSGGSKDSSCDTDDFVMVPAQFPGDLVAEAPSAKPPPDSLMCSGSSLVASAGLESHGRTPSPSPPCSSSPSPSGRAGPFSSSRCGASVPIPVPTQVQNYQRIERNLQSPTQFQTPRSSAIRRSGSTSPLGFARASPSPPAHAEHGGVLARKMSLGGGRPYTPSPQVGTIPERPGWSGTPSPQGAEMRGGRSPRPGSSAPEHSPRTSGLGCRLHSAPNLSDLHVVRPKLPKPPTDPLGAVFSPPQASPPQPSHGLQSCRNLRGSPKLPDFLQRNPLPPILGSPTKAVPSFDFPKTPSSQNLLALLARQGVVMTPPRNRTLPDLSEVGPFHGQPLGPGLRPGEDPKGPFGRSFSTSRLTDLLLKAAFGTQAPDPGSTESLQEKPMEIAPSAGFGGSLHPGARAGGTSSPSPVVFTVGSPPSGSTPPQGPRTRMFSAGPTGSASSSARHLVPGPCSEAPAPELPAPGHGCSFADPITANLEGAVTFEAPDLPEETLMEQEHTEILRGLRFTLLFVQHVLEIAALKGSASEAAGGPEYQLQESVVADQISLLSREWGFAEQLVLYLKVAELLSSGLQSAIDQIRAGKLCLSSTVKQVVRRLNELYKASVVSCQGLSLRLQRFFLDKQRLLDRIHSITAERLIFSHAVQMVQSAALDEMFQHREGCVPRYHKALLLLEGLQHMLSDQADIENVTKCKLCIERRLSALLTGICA
A number is an active result; – = inactive; · = no result shown.

SMILES | ASK1 inh | ULK1 inh
Cc1cc(N2CCCC2)nc(Nc2ccc(NC(=O)CC(C)C)cc2)n1 | · | –
CN(C)CCNC(=O)c1ccc2c(c1)CC(c1nc3ncc(-c4ccnc(N)n4)cc3[nH]1)CO2 (stereo not given) | – | –
CNC(=O)c1ccccc1Nc1cc(Nc2ccc(OC3CCN(C)CC3)cc2OC)ncc1C(F)(F)F | – | 95
Cc1cc(N)nc(N2CCC(N3CCOCC3)CC2)n1 | – | 49
CC(=O)Nc1ccc(Nc2cc(C)nc(NCCCN3CCCC3=O)n2)cc1 | – | –
CNC(=O)c1ccccc1Nc1cc(NCc2ccccc2)ncc1C(F)(F)F | – | 55
O=C(Nc1cnn(-c2cccc(CNc3ccc(N4CCOCC4)cc3)c2)c1)Nc1ccccc1Cl | – | 49
Cn1c(Nc2nc(NCCOc3ccccc3)c3ncn(C4CCCCC4)c3n2)nc2ccccc21 | – | 52
O=C(NCCN1CCOCC1)c1cccc(-c2nnc3cc(Nc4ccccc4Cl)ccn23)c1 | – | –
O=C(NCCCN1CCCC1=O)c1cccc(NCCCN2CCCC2=O)c1 | – | –
CC(C)n1cnc2c(Nc3ccc(N4CCOCC4)cc3)nc(Nc3cnccn3)nc21 | – | 65
COc1ccc(CCNc2ncnc3nc(-c4ccc(OC)cc4)[nH]c23)cc1 | – | –
Cc1nn(C)c(C)c1-c1ncc(C(=O)NCCOc2ccccc2)s1 | – | –
CCCCC(CC)COC(=O)C(C#N)=C(c1ccccc1)c1ccccc1 (stereo not given) | · | –
CCN(CC)S(=O)(=O)c1c(C)nn(C(=O)c2ccccc2[N+](=O)[O-])c1C | · | –
Cc1noc(C)c1-c1nc(N)c2ncn(-c3ccsc3)c2n1 | – | –
CC(=O)Nc1ccc(Nc2nc(-c3ccc(C(=O)N4CCN(C)CC4)cc3)nc3c2ncn3Cc2ccc(C(F)(F)F)cc2)cc1 | – | –
CCc1nnc(N/N=C/c2ccccc2Cl)n1N | · | 48
c1ccc(Nc2ccnc(Nc3ccncn3)n2)cc1 | – | 45
COc1cc2nc(Nc3ccccc3)nc(Nc3ccccc3)c2cc1OC | – | –
N#C/C(=C\c1cccc(Br)c1)C(=O)Nc1ccc([N+](=O)[O-])cc1 | · | –
Nc1cccc(-c2ccc(C(=O)NCCc3ccc(O)cc3)s2)c1 | – | 43
CC(=O)c1cccc(-c2cc(NC3CCN(Cc4ccccc4)CC3)nc(N)n2)c1 | – | –
N#Cc1cc(-c2ccnc(Nc3ccc(-n4cnc(N5CCC(O)CC5)n4)cc3)n2)ccc1N1CCC(O)CC1 | – | 72
CC(=O)Nc1ccc(Nc2cc(Nc3ccncn3)ncn2)cc1 | – | 62
SMILES | ASK1 inh | ULK1 inh
COc1cc(Nc2nc(Nc3ccc4ncccc4c3)ncc2C)cc(OC)c1OC | – | 63
O=C(Cc1csc(NC(=O)c2ccccc2)n1)Nc1ccc(F)c(F)c1 | · | –
COc1ccc(CCNC(=O)c2csc(Nc3ccc4ncccc4c3)n2)cc1 | – | –
CN1CCc2cc(C(CN)N3CCCCC3)ccc21 (stereo not given) | · | –
CC(=O)Nc1ccc(NC(=O)c2ccnc(-c3ccc(C(=O)NC4CC4)cc3)c2)cc1 | – | 44
COc1ccc(C(=O)c2oc3ccc(NC(=O)C(C)(C)C)cc3c2C)cc1 | · | –
CC(=O)c1cccc(-c2ccc(C(=O)Nc3ccc(N4CCOCC4)cc3)s2)c1 | – | –
NC(=O)c1ccccc1Nc1cc(NC(=O)Cc2ccc(F)cc2)ncc1F | – | –
CC(=O)N1CCN(CCNC(=O)c2cccc(-n3ncc4cc(Nc5cccc(C)c5Cl)ccc43)c2)CC1 | – | –
O=C(NCc1ccccc1)c1cccc(NCCCN2CCCC2=O)c1 | – | 54
CN1Cc2cccc(Nc3cc(Nc4cccc5c4C(=O)N(C)C5)c(C(F)(F)F)cn3)c2C1=O | – | –
CCn1cnc2cc(NC(=O)c3cccc(-n4cc(NC(=O)Cc5ccccc5)cn4)c3)ccc21 | – | –
COc1ccc(CC(=O)Nc2cc(Nc3ccccc3-c3ncco3)c(C(F)(F)F)cn2)cc1 | – | –
O=C(Nc1ccc(N2CCOCC2)cc1)c1cccc(Nc2ccc3ncccc3c2)n1 | – | 46
CC(=O)Nc1ccc(Nc2nc(Cl)nc3c2ncn3C(C)C)cc1 | – | 47
Cn1c(Nc2nc(Nc3ccc(N4CCOCC4)cc3)c3[nH]cnc3n2)nc2ccccc21 | – | –
COc1ccc(-c2ncc(C)c(Nc3cc(OC)c(OC)c(OC)c3)n2)cc1 | – | 67
Nc1cccc(-c2cccc(C(=O)NCCOc3ccccc3)c2)c1 | – | –
CC(C)n1cnc2c(Nc3ccc(N4CCOCC4)cc3)nc(Nc3ccccc3)nc21 | – | 56
CCNc1cc(Nc2cc(OC)c(OC)c(OC)c2)ncn1 | – | –
C[C@@H]1CN(C(=O)Nc2cccc(Nc3nccc(-c4ccc(N5CCC(O)CC5)c(C#N)c4)n3)c2)C[C@H](C)O1 | – | 76
CS(=O)(=O)Nc1ccc(-c2ccnc(Nc3ccc(-n4ccnn4)cc3)n2)cc1 | – | 66
CC(C)n1cnc2c(NCCO)nc(Nc3ccccn3)nc21 | – | –
CN1CCN(c2ccc(-c3cc(C(=O)NCCOc4ccccc4)ccn3)cc2)CC1 | – | –
Cc1ncn(-c2ccc(Nc3ncc4cccc(-c5cccc(F)c5)c4n3)cc2)n1 | – | –
SMILES | ASK1 inh | ULK1 inh
COc1cc2nc(Nc3ccc(N4CCOCC4)cc3)nc(NCCc3ccc(O)cc3)c2cc1OC | – | –
CC(=O)c1cccc(-c2nccc(NCc3nc4ccccc4[nH]3)n2)c1 | – | –
COc1cc2nc(Nc3cnccn3)nc(Nc3ccc(NC(C)=O)cc3)c2cc1OC | – | –
CC(C)n1cnc2c(Nc3ccc(N4CCOCC4)cc3)nc(Nc3ncccn3)nc21 | – | –
O=C(Cc1ccccc1)Nc1cc(-c2ccnc(Nc3ccc(N4CCOCC4)cc3)c2)nn1CCc1ccccc1 | – | –
O=C(NC1CC1)c1ccc(-c2nc(C(=O)Nc3ccc(N4CCOCC4)cc3)cs2)cc1 | – | –
CNC(=O)c1ccccc1Nc1cc(NC(=O)Cc2ccc(OC)cc2)ncc1C(F)(F)F | – | 70
c1ccc2c(c1)OCC(c1nc3ccc(-c4ccncn4)cc3[nH]1)O2 (stereo not given) | – | –
OCc1ccccc1Nc1ccnc(Nc2ccc(N3CCOCC3)cc2)c1 | – | –
COc1cc(Nc2nc(Nc3cccnc3)ncc2C)cc(OC)c1OC | – | –
CCCNc1cc(-c2cccc(C(C)=O)c2)ncn1 | – | –
Cc1cncc2c(S(=O)(=O)N3CCCN(C(=O)CN)C[C@@H]3C)cccc12 | – | –
CCn1c(C)cc(O)c(C(c2cccs2)N2CCCCC2)c1=O (stereo not given) | · | –
CC(=O)Nc1ccc(NC(=O)c2cccc(Nc3ccc(-n4ccnc4)cc3)n2)cc1 | – | –
O=C(NCCCN1CCCC1=O)c1ccnc(NC2CCN(Cc3ccccc3)CC2)c1 | – | –
O=C(Nc1ccc(Oc2ccccc2)cc1)c1cccc(-c2ccccc2)c1 | – | –
O=C(/C=C/c1ccccc1)Nc1nc(CC(=O)NCc2ccc(F)cc2)cs1 | · | 57
N[C@@H](Cc1ccc(Br)cc1)C(=O)N1CCC(c2nc(-c3ccncc3)no2)CC1 | – | 72
Cc1ccccc1-c1ccnc(Nc2ccc(S(N)(=O)=O)cc2)n1 | – | –
COc1ccc(CC(=O)Nc2cc(Nc3ccccc3C(=O)NC[C@H](O)C(=O)N(C)C)ccn2)cc1 | – | –
